# Reference: the supplement of paper PMC10732440
# ± gives the standard deviation of the averaged measurements.
# Tested on: Caenorhabditis elegans N2 infected with Nematocida parisii ERTm1
# Test: progeny production relative to DMSO uninfected control; higher = more progeny despite microsporidia infection (inhibition of infection with low host toxicity)
# Conditions: infection time 6 days
# Procedure, shortened: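 In 96-well plates holding K-medium, E. coli OP50 and 15,000 N. parisii spores/μL, 100 wild-type C. elegans L1 larvae per well were exposed to compound at 100 μM or 40 μM in 1% DMSO for 6 days with shaking at 21°C. Worms were then stained with Rose Bengal, scanned and counted with WorMachine, with three runs per compound and dose. Each value is progeny production as a percentage of the spore-free vehicle condition, averaged over replicates.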
SMILES,progeny production (40 µM),progeny production (100 µM)
COc1ccc(C2CNC(=O)C2)cc1OC1CCCC1 (centres undefined),4.65 ± 2.2%,11.2 ± 9.9%
COc1ccc(CNC(=O)C(NS(=O)(=O)c2ccc3nc(C)sc3c2)C(C)C)cc1 (centres undefined),4.14 ± 1.6%,6.87 ± 4%
Cc1nc(N(C)C(=O)Cc2ccc(-c3ccccn3)cc2)sc1S(N)(=O)=O,3.86 ± 0.4%,12.9 ± 8.8%
C[C@H](c1cccc2ccccc12)N(C)Cc1ccccc1,3.94 ± 1.7%,12.4 ± 7.8%
O=S(=O)(Nc1ccccc1)c1ccc(NC(=S)Nc2ccccc2)cc1,8.72 ± 4.5%,11.2 ± 6.4%
Nc1nc(NC2Cc3ccc(F)cc3C2)nc(N2CCCCC2)n1 (centres undefined),5.65 ± 3.6%,6.63 ± 4.3%
Nc1nc(N)c2c(Sc3ccccc3)cccc2n1,3.69 ± 1.5%,16.4 ± 12%
O=S(=O)(Nc1ccc(O)cc1)c1cccc2cccnc12,5.85 ± 2.2%,12 ± 6.6%
Cc1cc(C)n2nc(C(=O)NS(=O)(=O)c3c(C)cccc3OC(F)(F)F)nc2n1,9.33 ± 0.97%,5.89 ± 3.9%
CC(Oc1ccc(Cl)cc1Cl)C(=O)NCc1ccc2c(c1)OCO2 (centres undefined),3.27 ± 0.72%,14.5 ± 9.6%
CCC(C)(C)c1ccc(CC(C)CN2C[C@@H](C)O[C@@H](C)C2)cc1 (some centres undefined),4.64 ± 0.33%,23 ± 23%
OB1OCc2c1ccc(Cl)c2F,4.06 ± 1%,18.5 ± 12%
N=C(N)c1ccc(COc2ccc(Cl)cc2)cc1,3.13 ± 0.66%,7.24 ± 6.1%
N[C@H](CCC(=O)N[C@@H](Cc1c[nH]c2ccccc12)C(=O)O)C(=O)O,6.53 ± 2.2%,14.8 ± 3.7%
COc1ccc2sc3c(c2c1)NC(C)CNC3=O (centres undefined),7.35 ± 2.7%,29.9 ± 22%
Nc1nc2c(ncn2COCCO)c(=O)[nH]1,6.44 ± 2.2%,8.34 ± 8.3%
Oc1ccc2[nH]c(-c3ccccc3)nc2c1,5.32 ± 3.2%,11.5 ± 2.5%
Cc1ccc(N2CCC(CCOc3ccc(S(C)(=O)=O)cc3)CC2)nn1,4.13 ± 1%,11.1 ± 10%
CCN(CC)CCCC(C)Nc1ccnc2cc(Cl)ccc12 (centres undefined),8.75 ± 5.2%,5.16 ± 3.5%
c1cnc(NCc2ccc(CNc3ncccn3)cc2)nc1,3.1 ± 0.72%,9.59 ± 5.8%
COc1ccc(C2=CC(c3c(F)cccc3Cl)n3ncnc3N2)cc1 (centres undefined),3.01 ± 1.9%,8.48 ± 5.9%
O=C(NO)C1(CS(=O)(=O)c2ccc(Oc3ccc(Cl)cc3)cc2)CCOCC1,5.79 ± 0.11%,7.72 ± 4.5%

SMILES,progeny production (40 µM),progeny production (100 µM)
CCc1nc(N)nc(N)c1C#CC(C)c1cc(OC)cc(-c2ccncc2)c1 (centres undefined),5.28 ± 2.2%,9.94 ± 7.4%
Cn1cc(NC(=O)c2cc(NC(=O)c3ccc(/C=C/c4cnc5ccccc5c4)cc3)cn2C)cc1C(=O)NCCN1CCOCC1,7.6 ± 3.5%,15.5 ± 5.6%
Nc1nc(O)c2ncn([C@@H]3O[C@H](CO)[C@@H](O)[C@H]3F)c2n1,4.36 ± 1.3%,9.71 ± 4.6%
CC[C@@H](CO)NCCN[C@@H](CC)CO,4.98 ± 2.4%,6.91 ± 5.6%
O=c1ccc2ncc(=O)n3c2n1CC3CN1CCC(NCc2cc3c(cn2)OCCC3)CC1 (centres undefined),2.13 ± 0.25%,18.2 ± 18%
CCCNc1ccc(S(=O)(=O)Nc2cc(C)on2)cc1,3.09 ± 1.4%,14 ± 3.8%
O=C(NCc1ncc(C(F)(F)F)cc1Cl)c1c(Cl)cccc1Cl,3.33 ± 0.85%,8.17 ± 5.4%
Cc1nc(-c2ccc(C3N(C)c4ccc(F)cc4C(=O)N3c3ccccc3)s2)cs1 (centres undefined),3.69 ± 1.5%,6.47 ± 4.9%
CNc1nc(=O)[nH]cc1F,2.97 ± 1.7%,12.9 ± 10%
O=S(=O)(NCB(O)O)c1cc2c(Cl)ccc(Cl)c2s1,4.07 ± 0.53%,15.8 ± 20%
COc1ccc(-n2cnc3cc(NCc4ccco4)ccc32)cc1,10 ± 2.1%,17.2 ± 0.88%
Nc1nc(F)nc2c1ncn2[C@H]1O[C@@H](CO)[C@H](O)[C@@H]1O,2.33 ± 1%,4.1 ± 1.2%
CCO/N=C/c1ccc(OCCCCN2CCN(c3ccncc3)C2=O)cc1,5.24 ± 4.2%,9.79 ± 7.8%
O=S(=O)(NCB(O)O)c1ccc(-c2nnn[nH]2)cc1C(F)(F)F,7.63 ± 2.6%,22.1 ± 6.9%
CCC(CC)[C@H](NC(C)=O)[C@@H]1[C@H](O)[C@@H](C(=O)O)C[C@H]1NC(=N)N,6.29 ± 2.5%,7.52 ± 7.1%
C[C@@H](c1nc(-c2ccc(C#N)cc2)cs1)[C@](O)(Cn1cncn1)c1ccc(F)cc1F,5.04 ± 1.2%,14.7 ± 10%
O=P(O)(O)C(CCCc1cccc(Oc2ccccc2)c1)S(=O)(=O)O (centres undefined),5.45 ± 0.36%,8.22 ± 4.1%
CCOc1ccc(C(=O)NCCc2ccccc2)cc1,6.06 ± 3.1%,6.07 ± 3%
Nc1cnn(C2OC(CO)C(O)C2O)c(=O)n1 (centres undefined),3.5 ± 1.1%,13.1 ± 5.4%
CC(C)(C)NC(=O)[C@@H]1C[C@@H]2CCCC[C@@H]2CN1C[C@@H](O)[C@H](Cc1ccccc1)NC(=O)[C@H](CC(N)=O)NC(=O)c1ccc2ccccc2n1,6.54 ± 4.7%,6.35 ± 4.1%
O=C1C=C(c2ccccc2)S(=O)(=O)c2ccccc21,9.24 ± 1.8%,38 ± 9.4%
CC1CCc2c(N3CCC(O)CC3)c(F)cc3c(=O)c(C(=O)O)cn1c23 (centres undefined),8.47 ± 4.4%,11 ± 2.9%

SMILES,progeny production (40 µM),progeny production (100 µM)
C/C(=N\NC(=O)C1CC1c1ccccc1)c1ccc(NC(=O)c2ccco2)cc1 (centres undefined),2.3 ± 0.95%,6.87 ± 1.1%
NC(=O)c1cnccn1,6.68 ± 7.5%,6.97 ± 1.1%
CC(C)c1cc2c(cc1S(=O)(=O)O)[C@@]1(C)CCC[C@@](C)(C(=O)O)[C@@H]1CC2,8.72 ± 4.5%,4.55 ± 3%
Cc1onc(-c2ccccc2)c1-c1ccc(S(N)(=O)=O)cc1,3.75 ± 1.8%,7.71 ± 5.3%
COc1ccc(COc2cc3oc(=O)c4cc(C(C)O)ccc4c3cc2OC)cc1 (centres undefined),5.78 ± 0.94%,10.9 ± 7%
CCC(C)NCC(O)Cn1c2ccc(Cl)cc2c2cc(Cl)ccc21 (centres undefined),7.33 ± 7%,6.85 ± 6.4%
OC1O[C@H](CSc2ccc(F)cc2)[C@@H](O)[C@H]1O (some centres undefined),5.22 ± 0.52%,9.44 ± 6.8%
O=C(O)CCNC(=O)c1ccccc1,13 ± 12%,16.4 ± 8.7%
O=C(NC(=O)N1CCCc2ccccc21)c1ccc(Cl)cc1Cl,3.48 ± 1.1%,19.2 ± 21%
Nc1nc2c(ncn2COC(CO)CO)c(=O)[nH]1,7.03 ± 4.7%,10.9 ± 4.7%
O=C(c1nc2c(C(F)(F)F)cc(C3CC3)cn2c1Cl)N1CCN([C@H]2CC[C@H](O)CC2)C(=O)C1,3.88 ± 1.4%,14.2 ± 1.2%
CCCCSc1nc(N)c2[nH]c(=O)c(=O)n(Cc3ccccc3)c2n1,4.52 ± 1.9%,20.2 ± 11%
CCc1oc2ccccc2c1C(=O)c1ccc(O)cc1,11.4 ± 2.5%,16.8 ± 0.54%
Cc1c(F)cccc1NC(=O)Nc1ccc(Cl)c(S(=O)(=O)[C@H]2CCCNC2)c1O,8.9 ± 1.8%,13 ± 5.7%
Nc1nnnn1CCOc1c2[nH]c3ccc(Cl)cc3c2cc2c1[nH]c1ccc(Cl)cc12,5.74 ± 5.8%,8.85 ± 7.7%
Cc1ccc(NC(=O)c2ccc(CN3CCN(C)CC3)cc2)cc1Nc1nccc(-c2cccnc2)n1,5.07 ± 2.9%,9.12 ± 3.8%
O=C(O)[C@H]1C2CCC(CC2)[C@@H]1Nc1nc(-c2c[nH]c3ncc(F)cc23)ncc1F,8.03 ± 4.7%,14.2 ± 12%
CCc1c(O)nc2ccc(F)cc2c1OCC1CCC1,6.76 ± 3.3%,16.2 ± 9.1%
CCC[C@H](NC(=O)[C@@H]1[C@H]2CCC[C@H]2CN1C(=O)[C@@H](NC(=O)[C@@H](NC(=O)c1cnccn1)C1CCCCC1)C(C)(C)C)C(=O)C(=O)NC1CC1,9.24 ± 1.8%,10.3 ± 1.3%
CC[C@H](CO)Nc1nc(NCc2ccccc2)c2ncn(C(C)C)c2n1,4.15 ± 1.7%,13.5 ± 9.8%
O=C(Nc1nnc(-c2ccc(Cl)cc2)o1)c1nc2ccccc2s1,8.93 ± 4.2%,6.47 ± 3.5%
CNCC(=O)OCc1cccnc1N(C)C(=O)OC(C)[n+]1cnn(C[C@](O)(c2cc(F)ccc2F)[C@@H](C)c2nc(-c3ccc(C#N)cc3)cs2)c1 (some centres undefined),7.13 ± 1.5%,16.8 ± 10%

SMILES,progeny production (40 µM),progeny production (100 µM)
O=C(O)c1ccc(-c2ccc(O[C@H]3O[C@H](CO)[C@@H](O)[C@H](O)[C@@H]3O)cc2)cc1,5.12 ± 2.8%,7.21 ± 4.6%
COc1ccc2c(c1OC)C(=O)OC2C1c2c(cc3c(c2OC)OCO3)CCN1C (centres undefined),5.88 ± 3.7%,14.7 ± 9.2%
CN(C)[C@@H]1C(=O)C(C(N)=O)=C(O)[C@@]2(O)C(=O)C3=C(O)c4c(O)c(NC(=O)CN5CCCC5)cc(F)c4C[C@H]3C[C@@H]12,4.54 ± 0.11%,6.16 ± 0.72%
CCc1ccc(C2CC(C(F)(F)F)n3ncc(C(=O)NCc4ccc(OC)cc4)c3N2)cc1 (centres undefined),8.73 ± 4.8%,7.32 ± 3.4%
Fc1cccc(Cl)c1C1CC(c2ccc(Cl)cc2)Nc2nnnn21 (centres undefined),4.5 ± 4.2%,7.47 ± 2.1%
CO[C@@]1(NC(=O)Cc2cccs2)C(=O)N2C(C(=O)O)=C(COC(N)=O)CS[C@@H]21,8.96 ± 2.4%,7.7 ± 7.8%
COc1cc(Cc2cnc(N)nc2N)cc(OC)c1OC,1.91 ± 0.77%,16.3 ± 11%
C[C@H](NC(=O)C(=O)Nc1ccccc1C(C)(C)C)C(=O)N[C@@H](CC(=O)O)C(=O)COc1c(F)c(F)cc(F)c1F,5.12 ± 0.88%,15 ± 11%
Cc1c(N)cccc1Cn1ccc(OCCc2cccs2)cc1=O,7.99 ± 2.1%,15.6 ± 15%
CCOC(=O)/C=C/[C@H](C[C@@H]1CCNC1=O)NC(=O)[C@H](CC)n1cccc(NC(=O)c2cc(C)on2)c1=O,4.38 ± 3.6%,8.98 ± 7.5%
O=C(NC1CCCc2c1[nH]c1ccc(Cl)cc21)c1ccccn1 (centres undefined),2.24 ± 0.5%,7.35 ± 5.1%
c1cc(CN2CCCNCCNCCCNCC2)ccc1CN1CCCNCCNCCCNCC1,2.33 ± 1%,9.51 ± 8.6%
O=C(CSc1nnc(Br)n1-c1ccc(C2CC2)c2ccccc12)Nc1ccc(C(=O)O)cc1Cl,3.49 ± 1.1%,15.1 ± 5.4%
OCCC#Cc1nc(-c2ccc(F)cc2)c(-c2ccncc2)n1CCCc1ccccc1,5.08 ± 0.6%,16.6 ± 12%
NC(=O)c1cnc2ccc(S(=O)(=O)c3ccccc3)cc2c1Nc1ccc(O)cc1,6.94 ± 3.1%,17.7 ± 11%
O=C(O)/C=C/C=C/c1cccc(Oc2cc(Cl)cc(Cl)c2)c1,7.69 ± 2.2%,13 ± 7.6%
CC(Cc1ccccc1)C(=O)Nc1ccc(Cl)cc1C(=O)O (centres undefined),7.65 ± 4.2%,14.4 ± 0.88%
Cc1oncc1C(=O)Nc1ccc(C(F)(F)F)cc1,3.59 ± 1.6%,6.66 ± 5%
Nc1nc2c(ncn2/C=C2/CC2(CO)CO)c(=O)[nH]1,3.83 ± 2.6%,11.8 ± 3.7%
NC(=O)c1ccc(I)c([N+](=O)[O-])c1,1.54 ± 0.63%,10 ± 2.6%
CC[C@H](NC(=O)[C@H](C)NC)C(=O)N1C[C@@H](O)C[C@H]1Cc1c(-c2[nH]c3cc(F)ccc3c2C[C@@H]2C[C@H](O)CN2C(=O)[C@H](CC)NC(=O)[C@H](C)NC)[nH]c2cc(F)ccc12,6.99 ± 3.1%,17.7 ± 7.7%
